KCNQ2 block: blocks the rat KCNQ2 potassium channel; O88943; CHO-K1 KCNQ2, FluxOR thallium flux, 20 min; active compounds read low; B-score at 10 µM; 1.1% of 310,000 active; AID 2156;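 active = fluorescence ratio B-score at most minus 3 library SDs, with starting brightness B-score within 2 library SDs, cut at about -5.5 in these data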
Target sequence (O88943 whole entry, looked up): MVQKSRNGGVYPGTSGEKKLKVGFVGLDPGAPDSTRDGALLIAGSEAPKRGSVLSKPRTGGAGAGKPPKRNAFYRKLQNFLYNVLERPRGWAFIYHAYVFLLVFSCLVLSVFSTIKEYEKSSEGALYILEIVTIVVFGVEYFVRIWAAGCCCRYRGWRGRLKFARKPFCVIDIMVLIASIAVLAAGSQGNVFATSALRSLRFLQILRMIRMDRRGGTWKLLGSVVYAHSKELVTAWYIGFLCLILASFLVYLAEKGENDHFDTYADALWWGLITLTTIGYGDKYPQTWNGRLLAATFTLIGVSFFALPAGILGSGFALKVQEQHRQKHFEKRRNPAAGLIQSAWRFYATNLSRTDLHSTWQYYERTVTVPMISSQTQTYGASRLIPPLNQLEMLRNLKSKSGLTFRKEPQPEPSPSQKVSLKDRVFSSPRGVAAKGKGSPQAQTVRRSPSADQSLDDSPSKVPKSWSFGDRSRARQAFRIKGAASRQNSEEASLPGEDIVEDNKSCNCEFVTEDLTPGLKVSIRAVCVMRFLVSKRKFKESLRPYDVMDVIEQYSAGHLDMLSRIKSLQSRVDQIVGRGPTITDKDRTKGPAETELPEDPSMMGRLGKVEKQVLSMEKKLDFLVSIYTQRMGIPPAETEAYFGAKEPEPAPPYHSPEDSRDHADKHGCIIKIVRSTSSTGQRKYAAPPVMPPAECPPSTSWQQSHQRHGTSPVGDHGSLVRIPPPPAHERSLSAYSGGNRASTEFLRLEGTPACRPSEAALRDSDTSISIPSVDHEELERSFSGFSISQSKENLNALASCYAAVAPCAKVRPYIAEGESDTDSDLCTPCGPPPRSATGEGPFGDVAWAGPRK
KCNQ2 enhance: potentiators of rat KCNQ2 potassium channel. O88943. CHO-K1 KCNQ2, FluxOR thallium flux fluorescence; active compounds read high. B-score at 10 µM. 0.54% of 310,000 active. AID 2239;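 active = fluorescence ratio B-score at least 3 SD of library B-scores, with initial fluorescence B-score within 3 of them, cut at about 5.3 in these data; same plate scores as AID 2156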;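 note: B-score of peak minus minimum over baseline fluorescence ratio after K+ and Tl+ stimulus; positive B-score means potentiation of KCNQ2 with more thallium influx and brighter signal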
Numbers without * were called inactive; i = inactive; . = no result given. The list is not random: actives were taken first. Their share in the collection is about 1.6%.

SMILES	KCNQ2 block	KCNQ2 enhance
CC1CCCN(C(=O)CNS(=O)(=O)c2cccs2)C1 (stereo not given)	i	.
CC(C)C[C@H]1CN=C(Nc2ccccc2)N1CCCC1CCCCC1	-5.6*	-5.6
O=c1c2ccccc2[nH]c(=S)n1Cc1ccccc1	i	0.43
Cc1cc(-c2n[nH]c(=S)n2-c2ccc(F)cc2)nn1C	-6.3*	-6.3
C=C(C)c1cccc(C(C)(C)NC(=O)Nc2nnc(C(C)C)s2)c1	-7.8*	-7.8
CC1CCC(NC(=O)CCNC(=O)c2ccc(Br)cc2)CC1 (stereo not given)	i	0.38
O=C(O)C(Cc1ccccc1)N1C(=O)c2ccccc2C1=O (stereo not given)	i	1.3
CC(=O)N1CCN(C(=O)c2cccc(NS(=O)(=O)c3ccc(Br)cc3)c2)CC1	i	1
COc1cccc(OCc2cc(C3Nc4ccccc4C(=O)N3Cc3ccco3)ccc2OC)c1 (stereo not given)	-5.9*	-5.9
COc1ccc(C(=O)Nn2c(SCc3ccc([N+](=O)[O-])cc3)nc3ccccc3c2=O)cc1	-6.2*	-6.2
O=C(COCC(=O)N1CCOCC1)N1CCOCC1	i	.
CC(NC(=O)NC1CCCCC1)c1ccccc1 (stereo not given)	i	13*
COC(=O)C(NC(=O)c1ccccc1C(=O)O)c1ccc2ccccc2c1 (stereo not given)	i	.
Cc1ccc(S(=O)(=O)N2CCC(=O)N(C(COCc3ccc(C(F)(F)F)cc3)C(C)C)CC2)cc1 (stereo not given)	i	.
Cc1ccc2c(c1)C(=O)CC(c1ccc3c(c1)OCCO3)O2 (stereo not given)	i	0.39
COc1ccc(-c2[nH]ncc2CN(CCO)Cc2cccs2)c(F)c1	i	1.2
Nc1ccc2nc(SCc3ccc([N+](=O)[O-])cc3)sc2c1	i	.
CN(CC(O)COc1ccccc1F)C1CCCCC1 (stereo not given)	i	0.14
CCOC(=O)c1c(N)sc(C(=O)OC)c1C	i	0.93
O=C(NCc1ccccc1)C(c1cccs1)N(Cc1cccs1)C(=O)c1cnccn1 (stereo not given)	-6*	-6
CCc1ccccc1N1C(=O)C2C3C=CC(CC3)C2C1=O (stereo not given)	i	0.54
CCc1cc(C(=O)OC)c(NC(=O)CN2CCN(C(=O)c3ccco3)CC2)s1	i	1.6
C=CCNc1nnc(Cc2ccc(C(C)C)cc2)c(=O)[nH]1	i	1
CCN1C(c2ccccc2)C(C)C(=O)C(C)C1c1ccccc1 (stereo not given)	-8.4*	-8.4
COc1ccccc1CNC(=O)c1csc2c1CCCC2	-6.5*	-6.5
SMILES	KCNQ2 block	KCNQ2 enhance
COC(=O)c1cn(C(=O)c2cc(OC)cc(OC)c2)c2ccccc12	-6.3*	-6.3
Cc1cc(NC(=O)NC(=O)c2ccccc2)no1	i	.
O=C(Cn1ncc2c(=O)oc3ccccc3c21)NCC1CCCO1 (stereo not given)	i	1.5
CC(C)(C)C(=O)Nc1ccccc1N1CCN(c2ccc(F)cc2)CC1	i	1.5
Nc1ccccc1C(=O)NNc1ncc(C(F)(F)F)cc1Cl	i	.
CC(C)CC(COCc1ccc(F)cc1)N1CCN(C(=O)c2cccc(C(F)(F)F)c2)CCC1=O (stereo not given)	-6.1*	-6.1
Cn1cccc1/C=N/NC(=O)c1cc2ccccc2cc1O	i	.
COC(=O)/C=C1\SC(N)=NC1=O	i	.
O=C(CSc1nc(=O)n(CCCN2CCOCC2)c2c1CCC2)Nc1ccc([N+](=O)[O-])cc1	i	.
CN1N=C(C(=O)N2CCCC(N3CCN(c4ccc(F)cc4)CC3)C2)CCC1=O (stereo not given)	i	.
Cc1ccccc1-n1nc2c(c1NC(=O)c1cc3ccccc3o1)CS(=O)(=O)C2	-7.6*	-7.6
COc1cccc(CN2CC(C(=O)N(C)Cc3ccnc4ccccc34)CCC2=O)c1 (stereo not given)	i	.
O=C(NCC(=O)N1CCN(c2ccccc2O)CC1)c1ccccc1	i	0.03
CC1(C)C2CCC1(C)C(OC(=O)CNc1ccccc1)C2 (stereo not given)	i	.
COc1cccc(OCc2nn3c(=O)c(-c4ccccc4)nnc3s2)c1	i	0.93
C[C@@H]1CC=C[C@H]2[C@H]1C(=O)N(Cc1ccccc1)[C@H]2c1ccc(-c2ccoc2)cc1F	-6.9*	-6.9
Fc1ccc(NC(=S)Nc2nccs2)cc1	i	7.3*
O=C1CSC(=Nc2cccc([N+](=O)[O-])c2)N1	i	.
Cc1cccc2c1OCC/C2=N\NC(=O)COc1ccccc1	-7.3*	-7.3
O=C(c1cccs1)N1CCN(c2nnc(-c3ccccc3)c3ccccc23)CC1	-5.9*	-5.9

From PubChem
